Experiments:
Experiment in all cases: PBM binding z-score (relative to random genomic background probes); higher = stronger binding; sequences stand for … in GC…GCGATTGACAGCGTAGAATGAAGG
[1] = test system: FXR:RXRa (NR concentration 270 nM, RXRa partner concentration 90 nM)
How it was run: (§1)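 Binding z-scores take random background probes as their reference. They come from custom Agilent 4×180K protein-binding microarrays incubated 1 h with ligand-free nuclear receptor dimers, with antibodies against each partner (one per run) detecting binding. Scanned fluorescence was regression-normalized.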

[2] = test system: LXRa:RXRa (NR concentration 270 nM, RXRa partner concentration 90 nM)
How it was run: as §1

[3] = test system: LXRa homodimer (NR concentration 270 nM)
How it was run: as §1

[4] = test system: LXRb:RXRa (NR concentration 270 nM, RXRa partner concentration 90 nM)
How it was run: as §1

[5] = test system: LXRb homodimer (NR concentration 270 nM)
How it was run: as §1

[6] = test system: PPARa:RXRa (NR concentration 270 nM, RXRa partner concentration 90 nM)
How it was run: as §1

[7] = test system: PPARg:RXRa (NR concentration 180 nM, RXRa partner concentration 90 nM)
How it was run: as §1

[8] = test system: PPARg:RXRa 270nM:90nM, anti-RXR (NR concentration 270 nM, RXRa partner concentration 90 nM)
How it was run: as §1

[9] = test system: PPARg:RXRa 30nM:10nM, anti-RXR (NR concentration 30 nM, RXRa partner concentration 10 nM)
How it was run: as §1

[10] = test system: PPARg:RXRa 90nM:30nM, anti-RXR (NR concentration 90 nM, RXRa partner concentration 30 nM)
How it was run: as §1

[11] = test system: PPARg:RXRa DBDmut IVT, anti-RXR (DBD mutation: RXRa K156A/R161A, NR concentration 270 nM, RXRa partner concentration 90 nM)
How it was run: as §1

[12] = test system: PPARg:RXRa IVT, anti-PPARg (NR concentration 270 nM, RXRa partner concentration 90 nM)
How it was run: as §1

[13] = test system: PPARg DBDmut:RXRa IVT, anti-PPARg (DBD mutation: PPARg1 K132A/R137A, NR concentration 270 nM, RXRa partner concentration 90 nM)
How it was run: as §1

[14] = test system: PPARg DBDmut IVT, anti-PPARg (DBD mutation: PPARg1 K132A/R137A, NR concentration 270 nM)
How it was run: as §1

[15] = test system: PPARg homodimer (NR concentration 180 nM)
How it was run: as §1

[16] = test system: PXR:RXRa (NR concentration 270 nM, RXRa partner concentration 90 nM)
How it was run: as §1

[17] = test system: PXR homodimer (NR concentration 270 nM)
How it was run: as §1

[18] = test system: RARa:RXR (NR concentration 270 nM, RXRa partner concentration 90 nM)
How it was run: as §1

[19] = test system: RARa homodimer (NR concentration 270 nM)
How it was run: as §1

[20] = test system: RARb:RXRa (NR concentration 270 nM, RXRa partner concentration 90 nM)
How it was run: as §1

Sequence	PBM binding z-score [1]	PBM binding z-score [2]	PBM binding z-score [3]	PBM binding z-score [4]	PBM binding z-score [5]	PBM binding z-score [6]	PBM binding z-score [7]	PBM binding z-score [8]	PBM binding z-score [9]	PBM binding z-score [10]	PBM binding z-score [11]	PBM binding z-score [12]	PBM binding z-score [13]	PBM binding z-score [14]	PBM binding z-score [15]	PBM binding z-score [16]	PBM binding z-score [17]	PBM binding z-score [18]	PBM binding z-score [19]	PBM binding z-score [20]
AGAATGAGGTTACCAAAGATCATGGAAACGCTTG	2.05	6.75	-0.149	3.98	-0.29	3.63	2.88	2.95	1.11	2.19	3.74	3.68	0.737	0.847	0.294	1.8	0.0925	2.58	0.108	2.11
CGTACTGGGCCAAGGTCATTGATCAGTCAAAGCA	3.11	3.03	1.23	3	-0.201	3.99	4.09	4.29	1.79	3.54	4.15	4.66	-0.787	-0.351	1.31	3.51	1.34	3.71	-0.0917	3.35
ACTATTACTTGACTTAGGGCAACCGATACGACGC	0.391	0.445	1.02	0.691	1.56	0.231	1.19	0.283	0.727	0.716	0.692	0.81	1.57	1.96	1.24	0.284	0.533	0.623	1.42	0.876
CCGAGTAGGTTATGGGCCATTCAGGCAACGGTGA	-0.39	0.176	-0.0661	-0.0151	-0.497	1.58	2.14	3.47	1.22	3.06	3.19	2.58	-0.937	-0.608	1.06	-0.326	-0.187	-0.0932	-0.148	0.816
CCTCGGAGGACAGAAGGTTAGAGCTGTCCGCTTT	0.0561	0.0136	-0.236	-0.312	-1.14	-0.123	-0.506	-0.434	-0.944	-0.855	-0.501	-0.792	-1.88	-2.87	-0.233	-0.354	-0.764	0.0468	-1.07	1.12
CCTCGTAGGACAGAAGGTCAGAGCTGTCCGCTTT	1.05	1.85	0.197	1.35	-0.387	2.11	-0.00358	1.14	-0.551	0.426	0.395	0.358	-0.69	-1.03	1.25	1.47	-0.0848	2.1	-0.0313	3.02
GGAACGAGGGCATTCGAGTTGATATCATGGCGAT	1.43	2.06	-0.497	0.289	-0.383	1.64	1.04	0.683	0.332	0.448	2.99	2.26	-0.118	-0.698	0.277	3.8	1.54	0.922	-0.657	1.78
CCTACTGGGCCTTTCAGAGGTCATTGATCATATG	2.73	4.97	8.02	3.71	0.477	3.35	0.785	2.22	0.333	1.2	2.39	2.44	-0.307	0.081	2.46	4.68	2.5	4.52	1.01	2.8
CCTCGGAGGACAGAAGGACAGAGCTGTCCGCTTT	-0.348	-0.559	-0.63	-0.942	-0.907	-0.733	-0.176	-0.854	-1.07	-0.86	-0.418	-0.913	-0.956	-1.82	-0.605	-0.689	-0.621	-0.66	-0.614	0.716
ACTCGGAGGACAACGGTCAGAGCTACGCCAGTGA	0.0223	-0.221	-0.37	-0.773	-0.828	-0.354	0.852	0.638	-0.439	0.354	0.208	0.015	-0.698	-0.749	-0.201	-0.539	-0.446	-0.355	0.128	2
CCTTACGGCTCACTCCAGGTTATAGCATCGGAGT	0.29	0.942	1.31	0.0567	0.303	-0.0224	0.265	-0.277	0.181	-0.238	0.594	-0.0865	-0.339	-0.313	0.301	-0.0761	0.257	0.372	0.095	0.00286
ACAGACAGCTGAGTGAAGGTAACTCAGCTGGACG	-0.287	-0.122	-0.822	-0.496	-0.626	-0.464	0.214	-0.699	-0.617	-0.561	-0.835	-0.364	-0.856	-0.718	-1.12	-0.593	-0.603	-0.513	-0.693	-0.274
CGAACCAGGTCATTGACAGGACAGTGAATAGTAA	5.53	3.65	0.747	2.7	0.324	4.37	4.46	4.07	0.956	2.96	4.92	5.01	0.122	0.405	1.32	2.53	0.75	2.92	0.518	3.58
CAAACTCGGTCACGAAAGGTCAAAGTCGAATGAC	6.39	7.32	7.74	6.5	2.6	5.95	6.08	5.84	2.68	5.51	5.23	5.86	1.31	0.821	7.09	6.39	2.67	6.96	4.39	5.02
